Drawing on PubChem BioAssay AID1259343 (VanderVen Lab, College of Veterinary Medicine, Cornell …, 2017), this text covers inhibition for 62 compounds.

The structures appear in SMILES notation. In all, about 6,200 compounds went through this assay and about 2,900 (47%) were called active. The set was probably picked from earlier hits. The list shows a part of the results. Unmarked numbers belong to inactive results. No stated cut-off is given here; in the data, active means inhibition above about 50%; inactive means the rest.

A short description of this assay: Mycobacterium tuberculosis growth inhibition, primary screen (AID 1259343). To be noted: inhibition: at 10 µM, hits give high values; outcome: 10 uM.
As to `COCc1cc(C(=O)N2Cc3ccccc3N(C)CC2C)no1` (configuration not stated), the inhibition is -8.57%.
In the case of `CCOC(=O)c1cc([N+](=O)[O-])nn1Cc1ccc(Cl)c(Cl)c1`, the inhibition is 19.4%.
As to `COc1ccc(NC(C)c2nc(-c3ccco3)no2)cc1` (configuration not stated), the inhibition was 94.9% (active).
For the compound `Cc1cn2c3c(=O)n(CC(=O)C(C)(C)C)c(=O)n(C)c3nc2n1C1CCCC1`, the inhibition is -30.1%.
As for `Brc1cnn(Cc2nnc(-c3ccco3)o2)c1`, the inhibition is -27.3%.
Next, `CN(C)CCCOc1ccc(-c2nnc3ccc(-c4cccc(Oc5ccccc5)c4)cn23)cc1`: 66.5% (active); `COc1ccc(C=C2CC3C4CC=C5CC(O)CCC5(C)C4CCC3(C)C2O)cc1` (configuration not stated): -0.03%.
With `Cc1csc(Sc2ccc(NC(=O)C3CCC3)c(C)c2)n1` the figure was 33.2%; with `O=C(Nc1cc(C(F)(F)F)no1)c1ccc(Cl)cc1F`, 97.8% (active).
Next, `Cc1oc(-c2ccc(-c3ccccc3)cc2)nc1CN(Cc1ccccn1)CC1CCCO1` (configuration not stated): -19.8%.
As for `COC(=O)COc1ccc2c(=O)c(Oc3ccc(OC)cc3)coc2c1`, the inhibition was 8.04%.
Next, `Cc1c(C(=O)NCc2ccccc2C(F)(F)F)sc(=O)n1Cc1ccccc1F`: 21%; `CC1(C)C2(Cl)C(Cl)C(Cl)C(Cl)(C(Cl)Cl)C1(Cl)C2Cl` (configuration not stated): 65.2% (active).
With `O=S(=O)(c1ccc(Cl)s1)N1CCN(c2ccc(F)cc2)CC1` the figure was -6.71%; with `OC(c1ccc(Cl)c(F)c1)c1ncc(-c2cccc(F)c2)[nH]1` (configuration not stated), 36.1%; with `Cc1nn(C)cc1CN(C)C(=O)c1cccc(Cl)c1`, 101% (active).
With `CNC(=O)NC(=O)C(C)Sc1nnc(SCC(C)C)s1` (configuration not stated) the figure was 89.7% (active).
On to `NC(=S)NN=Cc1ccc(-c2ccc(SC(F)F)cc2)o1`, for which the inhibition was 103% (active).
`Fc1ccc(/C=C/c2nnc(-c3ccccc3Cl)o2)cc1`: the inhibition is 42.9%.
Regarding `CCC(C)c1ccc(NC(=O)CNc2ccc(F)c(C(=O)OC)c2)cc1` (configuration not stated), the inhibition is -5.36%.
Turning to `CC(NC(=O)c1c(O)nc2sccn2c1=O)c1ccccc1` (configuration not stated), the inhibition was 90.9% (active).
Turning to `c1cnn(-c2cncc(NCC3CCCCCCC3)n2)c1`, the inhibition was 49.9%.
With `CCN(CC)c1nc2sc(C(=O)NC3(C)CCCC3)cc2s1` the figure was 32.9%; with `CCN=c1scc(-c2ccc(Br)s2)n1N=CC1CCCCC1`, 36%; with `CCOC(=O)COc1ccc2c(=O)c(-c3ccc(Cl)cc3)c(C)oc2c1`, 84% (active).
Take `O=C(C=Cc1ccc(F)cc1)NCc1ccco1`: the inhibition is 29.9%.
Regarding `CC1(C)C2CCC1(C)C(NC(=O)Nc1nnc(C3CC3)s1)C2` (configuration not stated), the inhibition was 41%.
With `Nc1cccc2c([N+](=O)[O-])cccc12` the figure was 8.31%; with `O=C(Cc1cc(-c2cc3ccccc3o2)on1)NCc1ccco1`, 91.1% (active).
With `CCCCOc1c(I)cc(CNCCN(C)C)cc1OCC` the figure was -1.94%; with `CCCC(=O)OCC(=O)Nc1ccc2ccccc2c1`, 33.2%.
Turning to `N#CC1(NC(=O)c2ccc(-c3nc(C4CC4)no3)cc2)CCSC1` (configuration not stated), the inhibition is 80.6% (active).
With `Cc1c(-c2ccccc2)sc2ncn(CC(=O)N3CCCCC3C)c(=O)c12` (configuration not stated) the figure was 48.6%.
With `NC1=NC(=O)C(CC(=O)Nc2ccc(SC(F)(F)C(F)(F)C(F)(F)F)cc2)S1` (configuration not stated), the inhibition is 35.5%.
Next, `Cn1ccnc1-c1nccn1Cc1ccc(CN2CCCC2)cc1`: -4.25%; `COc1cccc(CC2(C(=O)O)CCN(c3ccc(Cl)cn3)CC2)c1`: 90.8% (active).
With `CCCCN(CCCC)CCCCSc1ccc(O)cc1`, the inhibition is 74.1% (active).
Next, `O=C1C(=Cc2ccc(F)cc2)CSc2ccc(F)cc21`: 21.3%.
With `COc1ccc(Oc2ccc(CNCc3ccc(C)s3)cn2)cc1` the figure was 78.2% (active).
With `CCC(CC)C(=O)Nc1cc(-c2cccs2)nn1-c1nc(C)c(C)c(=O)[nH]1` the figure was -21.5%; with `CN(Cc1nc(-c2ccccc2)no1)Cc1ccnc2ccccc12`, -26.1%; with `COC(=O)CSc1ncnc2c1nnn2-c1ccc(F)cc1`, 89.9% (active).
`COc1ccc(OCCN(C)S(=O)(=O)c2ccc3c(c2)CCC3)cc1`: the inhibition was 48%.
`COc1ccc2c(c1)OCc1c-2oc2cc(OC)ccc12`: the inhibition is 81.8% (active).
Next, `COc1ccc(CN(Cc2ccco2)CC(O)COc2ccc(Cl)cc2)cc1` (configuration not stated): 6.76%.
Next, `CCOC(=O)c1nn(-c2cccc(Cl)c2)c2nc(-c3cccs3)c(C#N)c(=O)n12`: 52.1% (active); `Clc1ccc(C2=CC(c3ccc4c(c3)OCO4)n3nc(-c4ccccc4)nc3N2)cc1` (configuration not stated): -34.2%.
Next, `Cc1oc(-c2ccc(Cl)cc2)nc1CN(C)Cc1ccc2nonc2c1`: 31.7%.
Take `O=[N+]([O-])c1ccc(CON=Cc2ccc(OC(F)F)cc2)cc1`: the inhibition is 55.5% (active).
With `COc1nc(C)ccc1CNC(=O)C(=O)Nc1cccc(F)c1F` the figure was 8.51%.
Turning to `NC(=O)c1ccc(CSCc2cccc(F)c2)cc1`, the inhibition was 19.5%.
`CC(NC(=O)c1ccc(C(F)(F)F)cc1)c1ccco1` (configuration not stated): the inhibition is 62.5% (active).
Consider `CCC(C)N=Cc1c(NCc2ccco2)nc2c(C)cccn2c1=O` (configuration not stated), for which the inhibition was 4.74%.
With `COc1ccc(C2CC(=O)c3cc([N+](=O)[O-])ccc3O2)cc1` (configuration not stated) the figure was 96.6% (active).
Next, `O=C(O)C1CCCN1S(=O)(=O)c1cccs1` (configuration not stated): -0.47%; `Cn1nc2c(c1NC(=O)c1ccc(Cc3ccccc3)cc1)CCC2`: 83.6% (active); `O=c1[nH]cc(CNCc2ccccc2)c(=O)[nH]1`: 101% (active).
With `O=C(NC(=S)Nc1cccc(C(F)(F)F)c1)c1ccc(Br)o1` the figure was -5.04%; with `Cc1ccccc1-c1cnnc(N2CCCC(COc3ccccc3F)C2)n1` (configuration not stated), -23.4%; with `O=C(Oc1ccc2oc(=O)sc2c1)C1CCCCC1`, 75.1% (active).
Consider `CC(=NCCCn1ccnc1)c1c(-c2ccccc2)[nH]n(-c2nc3ccccc3s2)c1=O`, for which the inhibition was 52.5% (active).
As to `O=C(NC(=S)NC1C2CC3CC(C2)CC1C3)c1cccs1` (configuration not stated), the inhibition is 56.9% (active).
